Vaccinia Venus – qHTS for Stage-Specific Inhibitors of Vaccinia Orthopoxvirus: Venus Reporter Primary qHTS; Vaccinia virus Venus reporter expression, fluorescence; Potency, µM (highest dose often 36.5 µM), without a hit: top-dose activity change, negative = inhibition, usual class: inhibitors; 330,000 tested, 0.46% active; calls by dose curve; tested in A549 cells; further: potency means the concentration at half of the fitted maximal effect; nearly all actives have a fitted effect of over 30% in size
FMDV inh – High Throughput Screening for Foot and Mouth Disease Virus Antivirals; FMDV antiviral cell-based qHTS; Potency, µM (top dose mostly 57.9 µM), without a hit: top-dose activity change, negative = inhibition, most hits filed as inhibitors; 410,000 tested, 1.2% active; AID 1159524, 2015; calls by dose curve; tested in HEK293T cells; further: read-out not given here; potency means the concentration at half of the fitted maximal effect; nearly all actives have a fitted effect of over 45% in size
Vaccinia mCherry – qHTS for Stage-Specific Inhibitors of Vaccinia Orthopoxvirus: mCherry Reporter Primary qHTS | Vaccinia virus mCherry reporter infection, fluorescence | Potency, µM (doses to about 36.5 µM), inactives show at the top dose activity change, negative = inhibition, actives largely listed as inhibitors | 310,000 tested, 0.63% active; calls by dose curve; tested in A549 cells; further: potency means the concentration at half of the fitted maximal effect; nearly all actives have a fitted effect of over 35% in size
HCMV inh – qHTS Assay for inhibitors of the human cytomegalovirus (HCMV); 410,000 tested, 4.5% active; HFF cells, HCMV-luciferase reporter, 72 h; stronger effect = lower value; activity change, negative = inhibition, % at 57.5 µM; AID 1259415, 2018; in the data active means activity change below about -60%; inconclusive means no clear call, values can overlap the other calls; inactive means above about -39%
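Two-dose cell screen: HFF monolayers treated with compounds and infected with luciferase-expressing HCMV at 1 PFU/cell, 72 h at 37C, then lysed for luciferase measurement.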
HCV inhibitor – qHTS Assay for Inhibitors of Hepatitis C Virus (HCV) | Huh7.5.1 HCVcc-Cre infection, luciferase reporter, 44 h | Potency, µM (top dose mostly 41.8 µM), inactives show top-dose activity change, negative = inhibition, usual class: inhibitors | 340,000 tested, 3.4% active | AID 651820, 2012; active means well fitted inhibition curve with a large enough effect; inconclusive means small, poorly fitted or top-dose-only effect, or another doubt; inactive means no such curve, though single readings can be large or run the other way; further: potency means the concentration at half of the fitted maximal effect
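After 44 h co-culture of compound, cells and HCVcc-Cre (~0.5 moi), substrate is added for 15 min at room temperature and luciferase measured over 15 sec. Cells were seeded at 1,000/well and pre-cultured 4 h.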
* hit, by the source's call; i = inactive; ? = inconclusive; nt = not tested or not shown; [ ] = remark or other dose. Rows were chosen to be rich in hits. Some 7.3% of all compounds tested hit in one or more screens of this group. On the % scale 0 is the no-effect control and ±100 the full control effect.

SMILES	Vaccinia Venus	FMDV inh	Vaccinia mCherry	HCMV inh	HCV inhibitor
Cc1cccc(Cn2c(=O)n(CC3CCC(C(=O)N4CCC(C)CC4)CC3)c(=O)c3sccc32)c1 (centres undefined)	?	32µM*	?	-3	nt
C[C@]12CC(O)C3C(CCC4=CC(=O)CC[C@@]43C)C1CCC2c1csc(-c2ccccc2)n1 (some centres undefined)	-30%	-20%	-7%	-76*	?
O=C(c1ccco1)N1CCN(c2nc3ccccc3c(=O)n2-c2ccccc2)CC1	nt	7.1µM*	nt	-10	21%
CCOC(=O)CNC(=O)N1CCCN(S(=O)(=O)c2ccc3c(ccn3CC)c2)CC1	0%	3%	-7%	5	nt
COc1ccc(NC(=S)NC(NC(=O)c2ccccc2Cl)C(Cl)(Cl)Cl)c([N+](=O)[O-])c1 (centres undefined)	-22%	nt	-10%	?	?
COC(=O)[C@]12CCCCC=C1N(Cc1ccccc1)C(=O)[C@H](CC(=O)NCC13CC4CC(CC(C4)C1)C3)C2	-7%	0%	-3%	-17	nt
CCOC(=O)N(O)c1ccc(C=Cc2ccccc2)cc1	?	15%	?	-62*	4µM*
COC(=O)c1ccc(NC(=O)Nc2ccc(F)cc2F)cc1	-8%	10%	-10%	14	11µM*
CCOc1ccc(NC(=O)CC2C(=O)N(c3cccc(C)c3)C(=O)N2CCC2=CCCCC2)cc1 (centres undefined)	-13%	0%	i	1	nt
Cc1cnc(CNc2ncncc2-c2ccccc2C(F)(F)F)cn1	0%	-19%	9%	nt	nt
O=C1NC(=O)C(C2CCCCCC2)C(=O)N1	-13%	-8%	i	-66*	8%
Cc1c(C)n(Cc2ccccc2)c2ncnc(NCCO)c12	-16%	-30%	i	50	8%
COc1ccc(CCNc2nc3cc(OC)c(OC)cc3c3nc(-c4ccccc4)nn23)cc1OC	-23%	4.5µM*	-23%	-14	nt
COC(=O)[C@@]1(C)[C@H]2C(=O)N(Cc3ccccc3)C(=O)[C@H]2[C@H]2CN(C)C(=NC3CCCCC3)N21	-15%	-2%	-26%	-12	0.56µM*
O=C(NCC1(N2CCOCC2)CCCC1)c1cnn(-c2ncc3c(n2)-c2ccccc2CC3)c1C1CC1	-15%	0%	-19%	nt	nt
O=C(Nc1nc(-c2ccc3c(c2)OCCO3)cs1)c1ccco1	nt	nt	nt	0	nt
Cc1cn2c(=O)cc(COC(=O)c3ccc(NC(=O)C(C)Oc4ccccc4)cc3)nc2s1 (centres undefined)	-3%	-7%	-14%	-32	nt
Cc1cc(N2CCN(C)CC2)nc2ccc(NC(=O)Nc3ccccc3Br)cc12	-17%	19%	-23%	-95*	nt
CCOc1ccc(C(C)=O)cc1COc1cccnc1[N+](=O)[O-]	-13%	6%	-22%	56	?
Cc1nc2ccc(NC(=O)c3cccc(S(=O)(=O)N4CC(C)OC(C)C4)c3)cc2s1 (centres undefined)	?	20µM*	nt	0	2.8µM*
CCOC(=O)c1c(-c2ccccc2)oc2ccc(N(C(C)=O)S(=O)(=O)c3cc(C)ccc3C)cc12	-18%	11%	-30%	-106*	nt
COC(=O)C1=C(C)N(C)C(=NCc2cc(OC)c(OC)c(OC)c2)NC1c1cccc(Cl)c1 (centres undefined)	nt	nt	nt	-6	nt
COc1ccc(/C=C/C(=O)NNC(=O)C(C)Oc2ccccc2F)cc1OC (centres undefined)	nt	-7%	nt	22	-11%
Cc1sc(N)nc1-c1ccc2c(c1)OCCO2	nt	50%	nt	31	14%
CCN1C(=O)C(CC(=O)NCCc2ccccc2)N(NC(=O)c2ccc(Br)cc2)C1=S (centres undefined)	-25%	?	i	-15	nt
SMILES	Vaccinia Venus	FMDV inh	Vaccinia mCherry	HCMV inh	HCV inhibitor
Cc1ccc(N(CC(=O)NCCSc2ccccc2)S(=O)(=O)c2ccc(F)cc2)cc1	-9%	?	i	-65*	nt
O=C(C1CCCN(S(=O)(=O)c2cccc3nsnc23)C1)N1CCN(c2ccccn2)CC1 (centres undefined)	-22%	28µM*	i	-65*	?
O=C(C[n+]1cccc2cccc(O)c21)c1ccc(Br)cc1	-3%	nt	-13%	nt	nt
COc1cnc(-c2ccccn2)nc1Oc1ccc(Cl)cc1	nt	-6%	nt	-29	?
Cn1c(=O)c2c(nc(N3CCOCC3)n2Cc2ccccc2F)n(C)c1=O	-5%	-9%	-4%	-104*	nt
CCOC(=O)N1CCN(c2c(NCc3ccc(F)cc3)c(=O)c2=O)CC1	-8%	-4%	-20%	-31	-12%
Clc1cccc(CNc2nnnn2-c2ccccc2)c1	-23%	9%	-25%	-84*	?
CC(=O)c1cccc(NC2c3ccccc3C(=O)N2Cc2ccco2)c1 (centres undefined)	0%[7.34 µM]	?	i[7.34 µM]	188	?
